Measurements reported in PubChem BioAssay AID1159580 (chemical genetic matrix, 2015).
Among all 5,500 compounds or so, about 2,000 (36%) were called active. Not shown: some 18% with an inconclusive outcome. Cut-off read from the data, not from the text of the source: active = normalized growth mostly below about 0.91 (no sharp cut-off); inconclusive = no clear call, values can overlap the other calls; inactive = mostly above about 0.92. This is one part of the list.

Assay: chemical genetic growth profiling, strain panel (AID 1159580);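 note: tested at 20 µM; growth read once vehicle control cultures reached saturation at 30 °C; 1 = growth at the plate median or of vehicle wells; lower values mean less growth of the strain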
Settings: S. cerevisiae deletion strains, growth OD

Measured: normalized growth

OCc1cc(C(O)CNCCCCCCOCCCCc2ccccc2)ccc1O (centres undefined)
inactive: locus YAL040C, strain CLN3, active compounds read low 1.07 | locus YCL061C, strain MRC1 (second series), active compounds read low 1.01 | locus YDR150W, strain NUM1, active compounds read low 1.01 | locus YDR363W, strain ESC2, active compounds read low 0.995 | locus YER002W, strain NOP16, active compounds read low 1.02 | locus YMR263W, strain SAP30, active compounds read low 1.01 | locus YMR307W, strain GAS1, active compounds read low 0.992 | locus YNL175C, strain NOP13, active compounds read low 1.01 | locus YNL197C, strain WHI3, active compounds read low 1.01 | locus YNL224C, strain SQS1, active compounds read low 1.01 | locus YOR083W, strain WHI5 (second series), active compounds read low 1.01 | locus YPL055C, strain LGE1, active compounds read low 0.983 | locus YPL241C, strain CIN2, active compounds read low 0.997

N/C(Cn1ccc(C(F)(F)F)n1)=N/OS(=O)(=O)c1cccc(Cl)c1Cl
inactive: locus YAR019C, strain CDC15, active compounds read low 0.979 | locus YBL105C, strain PKC1, active compounds read low 0.989 | locus YBR135W, strain CKS1, active compounds read low 0.977 | locus YBR136W, strain MEC1, active compounds read low 0.985 | locus YBR160W, strain CDC28, active compounds read low 0.972 | locus YDL017W, strain CDC7, active compounds read low 0.994 | locus YDL028C, strain MPS1, active compounds read low 0.985 | locus YDL101C, strain DUN1, active compounds read low 0.989 | locus YDL108W, strain KIN28, active compounds read low 0.98 | locus YDL132W, strain cdc53, active compounds read low 0.983 | locus YDL214C, strain PRR2, active compounds read low 1.01 | locus YDR052C, strain DBF4, active compounds read low 0.986 | locus YDR054C, strain cdc34, active compounds read low 0.975 | locus YDR226W, strain ADK1, active compounds read low 0.987 | locus YDR477W, strain SNF1, active compounds read low 0.993 | locus YER123W, strain YCK3, active compounds read low 0.989 | locus YER133W, strain GLC7, active compounds read low 0.995 | locus YFL009W, strain cdc4, active compounds read low 0.988 | locus YFL029C, strain CAK1, active compounds read low 0.979 | locus YFR003C, strain YPI1, active compounds read low 0.985 | locus YFR019W, strain FAB1, active compounds read low 1 | locus YFR028C, strain CDC14, active compounds read low 0.98 | locus YGR040W, strain KSS1, active compounds read low 0.983 | locus YGR052W, strain FMP48, active compounds read low 1.09 | locus YGR092W, strain DBF2, active compounds read low 0.974 | locus YHR030C, strain SLT2, active compounds read low 1.07 | locus YHR079C, strain IRE1, active compounds read low 1.05 | locus YHR082C, strain KSP1, active compounds read low 1.11 | locus YHR205W, strain SCH9, active compounds read low 1.02 | locus YIL147C, strain SLN1, active compounds read low 0.987 | locus YJL095W, strain BCK1, active compounds read low 1.08 | locus YJL128C, strain PBS2, active compounds read low 0.988 | locus YJL157C, strain FAR1, active compounds read low 1 | locus YJR016C, strain ILV3, active compounds read low 0.989 | locus YJR066W, strain TOR1 (second series), active compounds read low 0.982 | locus YJR066W, strain TOR1, active compounds read low 1.12 | locus YKL048C, strain ELM1, active compounds read low 0.984 | locus YKL067W, strain YNK1, active compounds read low 0.994 | locus YKL101W, strain HSL1, active compounds read low 1.01 | locus YKL193C, strain SDS22, active compounds read low 0.983 | locus YKL203C, strain TOR2, active compounds read low 1.06 | locus YLR113W, strain HOG1, active compounds read low 1.04 | locus YLR133W, strain CKI1, active compounds read low 1.01 | locus YLR403W, strain SFP1, active compounds read low 0.992 | locus YML070W, strain DAK1, active compounds read low 1 | locus YMR001C, strain CDC5, active compounds read low 0.983 | locus YMR205C, strain PFK2 (second series), active compounds read low 1 | locus YMR277W, strain FCP1, active compounds read low 0.991 | locus YNL006W, strain LST8, active compounds read low 0.99 | locus YNL020C, strain ARK1, active compounds read low 1.01 | locus YNL161W, strain CBK1, active compounds read low 0.981 | locus YNL183C, strain NPR1, active compounds read low 1.06 | locus YNL207W, strain RIO2, active compounds read low 0.977 | locus YNL222W, strain SSU72, active compounds read low 0.977 | locus YNL307C, strain MCK1 (second series), active compounds read low 0.997 | locus YOL078W, strain AVO1, active compounds read low 0.986 | locus YOL136C, strain PFK27, active compounds read low 1.02 | locus YOR061W, strain CKA2, active compounds read low 1.01 | locus YOR119C, strain RIO1, active compounds read low 1.04 | locus YOR231W, strain MKK1, active compounds read low 1.01 | locus YOR329C, strain SCD5, active compounds read low 0.992 | locus YPL031C, strain PHO85, active compounds read low 0.998 | locus YPL153C, strain RAD53, active compounds read low 0.987 | locus YPL204W, strain HRR25, active compounds read low 0.989 | locus YPL209C, strain IPL1, active compounds read low 0.978 | locus YPL256C, strain CLN2, active compounds read low 1.03 | locus YPR025C, strain CCL1, active compounds read low 0.978 | locus YPR106W, strain ISR1, active compounds read low 0.992 | locus YPR111W, strain DBF20, active compounds read low 0.976 | strain NNK1, active compounds read low 0.998 | strain TSCII, active compounds read low 0.986
